The record followed here is PubChem BioAssay.

For part of these data: Results with a measured potency or affinity are listed apart. Calls of active or inactive are those of the source.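 Rule for the calls, unless noted: active = primary screen active and over 50% activation in each of two duplicate runs; inactive = the rest.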

Broadly, the inhibition is how much of the control response was suppressed.

Assay [1] concerns TRPC4 beta (transient receptor potential cation channel C4), mouse. In words: activators of mouse TRPC4 channel, confirmation, cell-based, Fluo4 calcium, HEK293 TRPC4beta/mu-opioid, duplicates, 10 µM (AID 2426;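 active = fluorescence ratio normalized to control raised more than 50% in primary screen plus both repeat runs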;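 for activation: percent rise of integrated ratio over buffer wells lacking compound which define 0%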). Particulars: Fluo4 calcium fluorescence, at 10 µM; hits give high values.
In assay [2] the test system is transient receptor potential cation channel C4 beta (TRPC4), mouse. In words: activators of mouse TRPC4 channel, confirmation, cell-based, second round, Fluo4, HEK293 TRPC4beta/mu-opioid, 1 µM (AID 2461). Conditions: Fluo4 calcium fluorescence, at 1 µM; hits give high values.
Assay [3] relates to TRPC4 (transient receptor potential cation channel C4 beta), mouse. Briefly: positive allosteric modulators of mouse TRPC4, confirmation, cell-based, second round, Fluo-4, HEK293 TRPC4beta/mu-opioid, 1 µM (AID 2554;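 active = primary screen hit whose fluorescence ratio, in both repeats, exceeds the weak agonist control mean by 3 SD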). Conditions: DAMGO EC20, Fluo-4 calcium flux, at 1 µM; hits give high values. On the technique in general: Calcium flux is commonly read through the fluorescence of an indicator in the cells.

In assay [4] the test system is TRPC4 beta (transient receptor potential cation channel C4), mouse. Briefly: positive allosteric modulators of mouse TRPC4, confirmation, cell-based, Fluo-4, HEK293 TRPC4beta/mu-opioid (AID 2555;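 active = primary screen hit whose calcium fluorescence ratio, in both repeats, exceeds the weak agonist control mean by 3 SD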). Particulars: DAMGO EC20, Fluo-4 calcium flux, at 10 µM; hits give high values.
The target in assay [5] is Short transient receptor potential channel 4 (Mus musculus) (UniProt Q9QUQ5). In words: inhibitors of mouse TRPC4 channel, confirmation, cell-based, Fluo4, HEK293 TRPC4beta/mu-opioid (AID 2636;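 active = calcium signal cut by more than 3 SD below the full-agonist control yet still positive, in both repeats and the earlier primary screen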). Conditions: DAMGO, Fluo4 calcium flux, at 10 µM; hits give high values.
Assay [6] shares this target. In words: inhibitors of mouse TRPC4 channel, confirmation, cell-based, second round, Fluo4, HEK293 TRPC4beta/mu-opioid, 1 µM (AID 2637;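 active = calcium signal ratio cut to more than 3 SD under the fully stimulated control mean yet still positive, in both repeats and the primary screen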;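 for inhibition: percent of integrated ratio relative to wells lacking test compound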). Conditions: Fluo4 calcium flux, DAMGO, at 1 µM; hits give high values.
For assay [7] the target is unchanged. Briefly: mouse TRPC4 channel activators, dose response, cell-based, HEK293 TRPC4/mu-opioid, Fluo-4 calcium (AID 434937;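 active = primary screen activator hit with a dose response curve and TRPC4 channel activation at any tested dose; inactive = no activation, no dose response, or not a primary hit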).
The target is the same in assay [8]. Briefly: TRPC4 positive allosteric modulators, dose response, cell-based, HEK293 TRPC4/mu-opioid, Fluo-4 calcium, EC20 DAMGO (AID 434941;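 active = earlier screen potentiator hit that boosts the TRPC4 ion channel at some dose, with a dose response; inactive = no potentiation, no dose response, or not a prior hit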;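 note: calcium entry triggered by an EC20 dose of DAMGO at the co-expressed mu-opioid receptor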).
For assay [9] the target is unchanged. Briefly: mouse TRPC4 channel inhibitors, dose response, cell-based, HEK293 TRPC4/mu-opioid, Fluo-4 calcium (AID 434942;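 active = primary screen inhibitor hit that blocks the TRPC4 channel at some tested dose, yielding a dose curve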).
Assay [10] addresses Short transient receptor potential channel 6 (Mus musculus) (UniProt Q61143). In words: inhibition of mouse TRPC6 channel, confirmation, selectivity assay for TRPC4 inhibitor project, cell-based, HEK293, membrane potential dye, duplicate (AID 434948;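 active = active in primary screen and both duplicates, each dropping signal beyond three positive-control SD with fluorescence still positive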). Particulars: HEK293 TRPC6, membrane potential dye fluorescence, at 10 µM, stimulated with maximal-effect acetylcholine; hits give high values.

The target is the same in assay [11]. Briefly: activation of mouse TRPC6 channel, confirmation, selectivity assay for TRPC4 activator project, cell-based, HEK293, membrane potential dye, duplicate (AID 434950;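 active = membrane potential signal rise above negative control mean plus 3 SD in both duplicates, also active in the earlier TRPC4 screen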;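 for activation: 0% = buffer only wells and 100% = acetylcholine maximal-effect wells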). Conditions: HEK293 TRPC6, membrane potential fluorescence, at 10 µM; hits give high values.
Assay [12] shares this target. Briefly: TRPC6 potentiation by TRPC4 potentiator hits, confirmation, selectivity assay for TRPC4 potentiator project, HEK293 cells, membrane potential dye, duplicate (AID 434952;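 active = compound raising the membrane signal above positive-control mean plus 3 SD in both repeats, and a primary screen hit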). Conditions: HEK293 TRPC6, membrane potential dye fluorescence, at 10 µM, maximal acetylcholine added after compound; hits give high values.
Assay [13] deals with Short transient receptor potential channel 4 (Mus musculus) (UniProt Q9QUQ5). In words: calcium flux activators in TRPC4/5HT1a cells, counter-screen for TRPC4 activator project, cell-based, second counter screen, HEK293 TRPC4/5HT1a, Fluo-4 (AID 434977;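 active = calcium signal rise above buffer-control mean plus 5 SD in both duplicates, and also a hit in the primary screen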;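 for activation: plate controls were assay buffer for no effect and maximal serotonin response for full effect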). Particulars: Fluo-4 calcium flux, at 10 µM; hits give high values.
Assay [14] is described as follows: calcium flux inhibitors in TRPC4/5HT1a cells, confirmation, counter-screen for TRPC4 inhibitor project, cell-based, second counter screen, HEK293 TRPC4/5HT1a, Fluo-4 (AID 434978;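 active = primary screen active whose calcium signal fell more than 3 SD beyond the full-serotonin control mean in both duplicate plates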;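 for outcome: serotonin given first at submaximal then at maximal dose after compound preincubation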). Conditions: Fluo-4 calcium flux, at 10 µM, serotonin added to trigger calcium flux; hits give high values.
The test system of assay [15] is TRPC4 (mouse), co-expressed with 5HT1a in HEK293. Briefly: calcium flux potentiators in TRPC4/5HT1a cells, confirmation, counter-screen for TRPC4 potentiator project, cell-based, second counter screen, HEK293 TRPC4/5HT1a, Fluo-4 (AID 434979;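 active = signal rise over 3 SD above mean of control wells given weak agonist, in both repeats and first screen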). Conditions: Fluo-4 calcium flux, at 10 µM, serotonin added at its EC20 dose; hits give high values.
The nature of assay [16]: calcium flux activation in mu-opioid HEK293 cells, confirmation, counter-screen for TRPC4 activator project, cell-based, HEK293 mu-opioid receptor line (AID 449723;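 active = hit in primary screen, with calcium signal over 5 SD above buffer well mean in both duplicates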;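 note: counter screen cells carry the mu-opioid receptor alone and lack TRPC4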). Particulars: Fluo-4 calcium fluorescence, at 10 µM; hits give high values.
The nature of assay [17]: calcium flux enhancement in mu-opioid HEK293 cells, confirmation, counter-screen for TRPC4 allosteric potentiator project, cell-based, HEK293 mu-opioid receptor line (AID 449724;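 active = calcium signal rise more than 3 SD above the low-dose agonist control mean, in both duplicate plates and the primary screen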;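 note: HEK293 cells carrying mu-opioid receptor only with no TRPC4 channel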). Particulars: Fluo-4 calcium flux, at 10 µM, compound added before EC20 DAMGO stimulus; hits give high values.

Sequence of Short transient receptor potential channel 4 (Mus musculus) (Q9QUQ5 whole entry, looked up): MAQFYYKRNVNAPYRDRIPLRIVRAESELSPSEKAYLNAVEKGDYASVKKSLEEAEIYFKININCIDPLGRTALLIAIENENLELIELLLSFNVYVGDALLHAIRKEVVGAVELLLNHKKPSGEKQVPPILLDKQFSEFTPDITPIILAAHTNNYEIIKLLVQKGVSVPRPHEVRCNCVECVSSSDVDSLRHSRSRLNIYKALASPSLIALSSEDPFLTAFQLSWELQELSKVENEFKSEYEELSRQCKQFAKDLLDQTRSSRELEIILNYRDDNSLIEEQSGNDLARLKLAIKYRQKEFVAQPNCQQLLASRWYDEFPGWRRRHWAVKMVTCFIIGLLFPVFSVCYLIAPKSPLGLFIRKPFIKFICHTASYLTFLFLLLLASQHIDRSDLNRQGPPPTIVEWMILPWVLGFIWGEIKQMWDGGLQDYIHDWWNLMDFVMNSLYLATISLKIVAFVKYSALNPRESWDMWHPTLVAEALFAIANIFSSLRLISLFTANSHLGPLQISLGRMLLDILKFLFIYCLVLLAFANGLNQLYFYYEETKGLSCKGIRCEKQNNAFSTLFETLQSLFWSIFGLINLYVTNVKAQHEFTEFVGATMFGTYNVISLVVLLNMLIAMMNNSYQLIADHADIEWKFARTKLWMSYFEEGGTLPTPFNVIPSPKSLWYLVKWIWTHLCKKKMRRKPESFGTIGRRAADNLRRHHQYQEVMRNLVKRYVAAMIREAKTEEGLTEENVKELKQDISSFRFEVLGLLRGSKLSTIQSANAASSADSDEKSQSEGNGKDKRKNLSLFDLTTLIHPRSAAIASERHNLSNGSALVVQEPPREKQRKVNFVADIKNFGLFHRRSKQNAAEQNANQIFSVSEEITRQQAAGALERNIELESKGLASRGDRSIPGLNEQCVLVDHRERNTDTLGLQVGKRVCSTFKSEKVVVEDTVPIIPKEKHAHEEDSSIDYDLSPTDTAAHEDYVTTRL
Sequence of Short transient receptor potential channel 6 (Mus musculus) (Q61143 whole entry, looked up): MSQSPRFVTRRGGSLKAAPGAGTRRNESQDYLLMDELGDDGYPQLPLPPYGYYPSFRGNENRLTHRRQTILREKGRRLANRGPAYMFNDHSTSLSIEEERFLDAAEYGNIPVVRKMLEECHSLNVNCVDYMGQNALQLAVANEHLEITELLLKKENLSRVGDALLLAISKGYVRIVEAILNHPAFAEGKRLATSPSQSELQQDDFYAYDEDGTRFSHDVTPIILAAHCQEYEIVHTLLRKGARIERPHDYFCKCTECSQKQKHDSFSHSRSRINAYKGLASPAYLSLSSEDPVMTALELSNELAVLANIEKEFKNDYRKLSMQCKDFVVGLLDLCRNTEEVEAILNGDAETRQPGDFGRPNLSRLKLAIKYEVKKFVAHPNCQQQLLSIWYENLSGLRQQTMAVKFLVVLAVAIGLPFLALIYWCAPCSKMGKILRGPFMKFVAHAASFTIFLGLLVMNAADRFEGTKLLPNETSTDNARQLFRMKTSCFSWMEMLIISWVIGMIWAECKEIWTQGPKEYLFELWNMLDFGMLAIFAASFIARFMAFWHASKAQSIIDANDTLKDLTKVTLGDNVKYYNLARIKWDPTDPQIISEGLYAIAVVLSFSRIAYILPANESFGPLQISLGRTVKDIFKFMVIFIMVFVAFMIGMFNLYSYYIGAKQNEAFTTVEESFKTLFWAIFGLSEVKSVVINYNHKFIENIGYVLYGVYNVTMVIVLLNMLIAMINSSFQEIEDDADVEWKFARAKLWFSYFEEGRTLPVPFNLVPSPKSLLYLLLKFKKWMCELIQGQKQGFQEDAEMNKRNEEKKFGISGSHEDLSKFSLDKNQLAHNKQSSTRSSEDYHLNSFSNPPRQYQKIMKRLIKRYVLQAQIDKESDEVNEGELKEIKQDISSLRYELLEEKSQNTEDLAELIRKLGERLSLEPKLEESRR

As for `CN1CCN(c2ccc(Cl)cc2NC(=O)/C=C/c2cccc(F)c2)CC1`, the outcome in assay [1], in assay [2], in assay [4], in assay [5], in assay [6] and in assay [7] was inactive. The outcome in assay [8], in assay [9], in assay [10], in assay [11], in assay [12] and in [13] was inactive. Further, the outcome in assay [14], in [16] and in [17] was inactive. Also, the potentiation was 11% (active) in assay [3] and 41.1% (active) in [15].

Turning to `Cc1cc(C)c(S(=O)(=O)N2CCN(C)CC2)c(C)c1`, the result in [1], in assay [2], in assay [4], in assay [5], in assay [6] and in assay [7] was inactive. Besides, the outcome in assay [8], in [9], in [10], in assay [11], in [12] and in assay [13] was inactive. The outcome in assay [14], in [16] and in assay [17] was inactive. Besides, the results for the potentiation in assay [3] and in [15] were 9% (active) and 12.4% (active), respectively.

For `CCOc1ccccc1C(=O)NCCc1cnc[nH]1`, the result in [1], in assay [2], in [3], in assay [5], in assay [6] and in assay [7] was inactive. Moreover, the outcome in assay [8], in assay [9], in [10], in assay [11], in [12] and in assay [13] was inactive. Further, the outcome in [14], in [16] and in [17] was inactive. Also, the potentiation in assay [4] was 10% (active); in assay [15], 16.9% (active).

As to `CC(OC(=O)Cn1cnc2c1c(=O)n(C)c(=O)n2C)C(=O)Nc1ccc(Cl)cc1` (stereo not given), the result in assay [1], in assay [2], in assay [3], in assay [4], in [5] and in assay [6] was inactive. Besides, the result in assay [7], in assay [8], in assay [9], in assay [10], in assay [11] and in assay [12] was inactive. Besides, the outcome in [13], in [14], in assay [15], in [16] and in [17] was inactive.

As to `Cc1[nH]n2c(=O)c3c(nc2c1-c1ccccc1)CCC3`, the outcome in [1], in assay [2], in [3], in assay [4], in assay [6] and in assay [7] was inactive. Besides, the outcome in assay [8], in [9], in [10], in [11], in assay [12] and in [13] was inactive. The outcome in assay [14], in assay [15], in assay [16] and in [17] was inactive. Also, in assay [5], the inhibition was 76% (active).

As for `CCN(CCNC(=O)C1CCCN(c2ncnc3c2nc2n3CCCCC2)C1)Cc1ccccc1` (stereo not given), the result in [1], in assay [2], in assay [5], in [6], in [7] and in assay [8] was inactive. Further, the outcome in assay [9], in assay [10], in assay [11], in [12], in [13] and in assay [14] was inactive. The outcome in assay [15], in assay [16] and in assay [17] was inactive. The potentiation in [3] is 18% (active); in assay [4], 10% (active).

Consider `NS(=O)(=O)c1ccc(Oc2ccc(S(N)(=O)=O)cc2)cc1`, for which the outcome in [1], in assay [2], in [3], in assay [4], in [5] and in [6] was inactive. For the same compound, the outcome in [7], in assay [8], in assay [9], in assay [10], in [11] and in [12] was inactive. Besides, the result in [13], in assay [14], in assay [15], in [16] and in assay [17] was inactive.

In the case of `CCSc1nnc([C@H](Cc2c[nH]c3ccccc23)NC(=O)OC(C)(C)C)o1`, the result in assay [1], in assay [2], in assay [3], in assay [4], in assay [5] and in assay [6] was inactive. In addition, the outcome in assay [7], in assay [8], in assay [9], in assay [10], in [11] and in assay [12] was inactive. In addition, the result in assay [13], in [14], in assay [16] and in assay [17] was inactive. Moreover, the potentiation in [15] is 13.1% (active).

As to `Cc1cc(N2CCCCC2)nc(NCc2ccccc2)n1`, the activation was 66% (active) in assay [1], 68.5% (active) in assay [11], 19.4% (active) in [13] and 29.5% (active) in assay [16]. Moreover, the result in [2], in [3], in assay [4], in [5], in assay [6] and in assay [7] was inactive. The result in assay [8], in assay [9], in [10], in assay [12], in [14] and in assay [15] was inactive. The result in [17] was inactive.

In the case of `O=c1[nH][nH]c(-c2ccccc2)c1C=Nc1ccc(F)cc1F`, the result in assay [1], in [2], in assay [3], in assay [5], in assay [6] and in [7] was inactive. In addition, the outcome in assay [8], in assay [9], in assay [10], in assay [11], in [12] and in assay [13] was inactive. Also, the outcome in assay [14], in assay [16] and in [17] was inactive. The potentiation in assay [4] is 119% (active); in assay [15] it was 86% (active).

As for `c1coc(CN=C2NC(=NCc3ccco3)c3ccccc32)c1`, the result in [1], in [2], in assay [3], in assay [4], in assay [7] and in assay [8] was inactive. Further, the result in assay [9], in assay [11], in assay [12], in assay [13], in assay [15] and in assay [16] was inactive. The result in assay [17] was inactive. For the same compound, the inhibition in assay [5] is 98% (active); in assay [6], 49% (active); in assay [10] it was 47.5% (active); in [14] it was 35.3% (active).

Regarding `CN(C)CCCSc1nc(-c2ccccc2)nc2c1CCC2`, the result in assay [1], in assay [2], in assay [4], in assay [5], in assay [6] and in assay [7] was inactive. In addition, the outcome in assay [8], in [9], in assay [10], in assay [11], in assay [12] and in [13] was inactive. The result in assay [14], in assay [15], in [16] and in assay [17] was inactive. The potentiation in assay [3] is 8% (active).

Turning to `CCN(CCCNC(=O)CCCOc1cc(=O)n(C)c2ccccc12)Cc1ccccc1`, the outcome in assay [1], in assay [2], in assay [3], in assay [4], in assay [5] and in assay [6] was inactive. The result in [7], in [8], in assay [9], in assay [10], in assay [11] and in assay [12] was inactive. Besides, the outcome in assay [13], in assay [14], in [16] and in [17] was inactive. The potentiation in assay [15] was 16.1% (active).

Turning to `Cc1ccsc1C(=O)OCC(=O)NCCNC(=O)COC(=O)c1sccc1C`, the outcome in assay [1], in [2], in assay [3], in [4], in assay [5] and in assay [6] was inactive. Besides, the result in assay [7], in [8], in assay [9], in assay [10], in [11] and in assay [12] was inactive. Moreover, the outcome in assay [13], in assay [14], in assay [15], in [16] and in [17] was inactive.

Consider `CC(=O)Nc1cccc(C(=O)OC(C(=O)c2ccc(C)cc2)c2ccccc2)c1` (stereo not given), for which the outcome in assay [1], in assay [2], in assay [3], in [4], in assay [5] and in assay [6] was inactive. The result in [7], in assay [8], in assay [9], in assay [10], in [11] and in assay [12] was inactive. In addition, the outcome in [13], in assay [14], in [16] and in assay [17] was inactive. The potentiation in assay [15] was 22.7% (active).
